Activity calls are given as the source filed them.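 The calls were made as follows: active = NADPH fluorescence slope more negative than the mean of all samples by about 3 SD, 99.7% confidence; inactive = the rest.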
target: Voltage-gated potassium channel subunit beta-2 (Rattus norvegicus) (UniProt P62483); experiment: enhancers of rat Kvbeta2 NADPH turnover – biochemical, NADPH fluorescence, primary screen (AID 623); conditions: Recombinant KvBeta, NADPH fluorescence decrease slope, 10 min; at 10 µM; active compounds read low;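 also: fluorescence intensity change per second fitted from 20 to 320 s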
Sequence (P62483 whole entry, looked up): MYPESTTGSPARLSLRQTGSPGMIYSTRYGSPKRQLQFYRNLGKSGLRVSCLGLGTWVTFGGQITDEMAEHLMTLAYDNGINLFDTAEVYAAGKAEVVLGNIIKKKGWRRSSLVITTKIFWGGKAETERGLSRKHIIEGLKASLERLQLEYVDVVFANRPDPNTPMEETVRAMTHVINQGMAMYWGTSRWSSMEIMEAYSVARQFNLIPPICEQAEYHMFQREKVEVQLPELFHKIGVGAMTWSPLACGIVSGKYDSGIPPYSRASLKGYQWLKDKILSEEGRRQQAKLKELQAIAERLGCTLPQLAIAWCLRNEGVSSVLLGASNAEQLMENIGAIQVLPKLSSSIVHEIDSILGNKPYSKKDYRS

NADPH fluorescence slope, inactive:
COc1cc(C(=O)Nc2ccc3c(c2)C(=O)N(CCC(=O)O)C3=O)cc(OC)c1OC -4.2e-05
Cc1cc(NC(=O)c2ccc3nc(-c4ccccc4)c(-c4ccccc4)nc3c2)no1 -2.8e-05
Cc1ccc2c(c1C)NC(C)CC2C (stereo not given) -2.8e-05
Cn1c(CCCNC(=O)c2ccccc2)nc2ccccc21 -5.3e-05
CCOc1ccc(N2CC(C(=O)Nc3ccc(F)cc3F)CC2=O)cc1 (stereo not given) 2.2e-05
CC(=O)Nc1nc(C)c(-c2csc(Nc3ccc(O)cc3)n2)s1 -2.7e-05
O=C(NCc1ccco1)C1CCN(C(=O)c2cc3sccc3n2Cc2ccc(F)cc2)CC1 -4.5e-05
O=C(COC(=O)C1(c2ccccc2F)CCCC1)NC1CCS(=O)(=O)C1 (stereo not given) -7.2e-06
N#CC1=C(N)Oc2n[nH]c(-c3cccs3)c2C1c1cccs1 (stereo not given) -1.8e-05
NC(=O)C1(N2CCCCC2)CCN(Cc2ccccc2Cl)CC1 -2.8e-05
CCCCc1ccc(NC(=O)c2c(C)noc2C)cc1 -0.000106
CC(=O)Oc1cccc(/C=c2\sc3nc(-c4ccco4)nn3c2=O)c1 -3e-05
CCN(CC)S(=O)(=O)c1ccc2oc(C(=O)O)c(C)c2c1 0.000115
Cc1noc(C)c1COc1cccc(C(=O)Oc2ccc3c(c2)OCO3)c1 -2.5e-05
CCOC(=O)COc1ccc(S(=O)(=O)Nc2ccc3c(c2)OCO3)cc1 -0.000101
